According to PubChem BioAssay (NCI):
The panel holds about 83,000 compounds, 20% with a hit somewhere; the sample as a whole holds those more often.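 48-hour exposure, single concentration, 96-well plates; percent growth endpoint where 0 means no net growth. Active: below 10.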 Unmarked numbers belong to inactive results. The source made the active and inactive calls.

Assays:
Test in all cases: NCI-60 one-dose screen, 48 h (100 = growth as untreated, 0 = no growth, -100 = all killed)
Conditions in all cases: 10 µM
[1] = system: DU-145 prostate
[2] = system: K-562 leukemia
[3] = system: MALME-3M melanoma
[4] = system: MDA-MB-231 breast
[5] = system: RXF 393 renal
[6] = system: SF-268 CNS
[7] = system: SF-295 CNS
[8] = system: SF-539 CNS
[9] = system: UACC-257 melanoma
[10] = system: M14 melanoma
[11] = system: HCT-15 colon
[12] = system: HT29 colon
[13] = system: SNB-75 CNS
[14] = system: SNB-19 CNS
[15] = system: U251 CNS
[16] = system: PC-3 prostate
[17] = system: SK-MEL-5 melanoma
[18] = system: UACC-62 melanoma
[19] = system: LOX IMVI melanoma
[20] = system: SK-MEL-28 melanoma

CS(=O)(=O)c1nccc(-c2c(-c3cccc(OCCc4ccccc4)c3)nc3sccn23)n1
growth [1]: 108% | growth [2]: 95.5% | growth [3]: 102% | growth [4]: 93.7% | growth [5]: 118% | growth [6]: 106% | growth [7]: 109% | growth [8]: 103% | growth [9]: 101% | growth [10]: 114% | growth [11]: 108% | growth [12]: 99.7% | growth [13]: 98.4% | growth [14]: 92.6% | growth [15]: 99.4% | growth [16]: 86.9% | growth [17]: 78.3% | growth [18]: 85.9% | growth [19]: 94.2% | growth [20]: 112%

COc1cc(-c2nn(-c3cccc(NC(=O)CN4CCOCC4)c3)cc2-c2cccnc2)ccc1Cl
growth [1]: 82.3% | growth [2]: 42.2% | growth [3]: 80.5% | growth [4]: 83.1% | growth [5]: 85.1% | growth [6]: 85.4% | growth [7]: 76.8% | growth [8]: 87% | growth [9]: 93.9% | growth [10]: 61% | growth [11]: 66.7% | growth [12]: 65.2% | growth [13]: 65.5% | growth [14]: 88% | growth [15]: 92.7% | growth [16]: 58% | growth [17]: 48.2% | growth [18]: 61.4% | growth [19]: 63.3% | growth [20]: 84.3%

COc1cc(CNC(=O)C2CSC3(C)c4ccccc4C(=O)N23)cc(OC)c1OC (stereo not given)
growth [1]: 109% | growth [2]: 71.9% | growth [3]: 109% | growth [4]: 98.3% | growth [5]: 98.7% | growth [6]: 101% | growth [7]: 104% | growth [8]: 98.2% | growth [9]: 73.8% | growth [10]: 108% | growth [11]: 106% | growth [12]: 82.6% | growth [13]: 97.5% | growth [14]: 93% | growth [15]: 82.7% | growth [16]: 90% | growth [17]: 102% | growth [18]: 92.5% | growth [19]: 105% | growth [20]: 103%

O=C(Nc1ccc2c(O)cc(S(=O)(=O)O)cc2c1)c1ccc([N+](=O)[O-])cc1
growth [1]: 99.7% | growth [2]: 99% | growth [3]: 99.8% | growth [4]: 105% | growth [5]: 105% | growth [6]: 93.9% | growth [7]: 98.2% | growth [8]: 97% | growth [9]: 74.6% | growth [10]: 94.6% | growth [11]: 99.3% | growth [12]: 95.3% | growth [13]: 99.6% | growth [14]: 95.8% | growth [15]: 84% | growth [16]: 83.1% | growth [17]: 94.8% | growth [18]: 101% | growth [19]: 95.1% | growth [20]: 102%

CCCCC/C=C/C/C=C/CCCCCCCC1=NC(C)(C)CN1C(C)C
growth [1]: 63.1% | growth [2]: -30.9% (active) | growth [3]: 56.3% | growth [4]: 36.6% | growth [5]: 25.1% | growth [6]: 55.6% | growth [7]: 31.2% | growth [8]: 65.7% | growth [9]: 25.7% | growth [10]: 28.5% | growth [11]: -3.26% (active) | growth [12]: -21% (active) | growth [13]: 42.7% | growth [14]: 47.3% | growth [15]: 0.562% (active) | growth [16]: 28.9% | growth [17]: 30.1% | growth [18]: 15.1% | growth [19]: 12.9% | growth [20]: 72%

Nc1ccc(/C=N/Nc2ccnc3c(O)cccc23)c2cccnc12
growth [1]: 37.4% | growth [2]: 0.593% (active) | growth [3]: 101% | growth [4]: 0.678% (active) | growth [5]: 55.8% | growth [6]: 43.5% | growth [7]: 84.8% | growth [8]: 67.7% | growth [9]: 105% | growth [10]: 53.8% | growth [11]: 26.1% | growth [12]: 56.8% | growth [13]: 69.9% | growth [14]: 72.7% | growth [15]: 4.7% (active) | growth [16]: 34.8% | growth [17]: 82.3% | growth [18]: 95.2% | growth [19]: -72.9% (active) | growth [20]: 90.9%

CCOC(=O)c1cc(C(=O)c2cc(OC)c(OC)c(OC)c2)n2ccc(-c3cc[n+](CC(=O)c4cc(OC)c(OC)c(OC)c4)cc3)cc12
growth [1]: 44.8% | growth [2]: -44.5% (active) | growth [3]: 63.1% | growth [4]: -22.8% (active) | growth [5]: 65.7% | growth [6]: -14.5% (active) | growth [7]: 94.3% | growth [8]: 30.4% | growth [9]: 92.5% | growth [10]: 54.5% | growth [11]: 83.3% | growth [12]: -10.1% (active) | growth [13]: 75.8% | growth [14]: 32.2% | growth [15]: -73.6% (active) | growth [16]: 54.1% | growth [17]: 81.4% | growth [18]: 87.4% | growth [19]: -43.9% (active) | growth [20]: 98.3%

CC(C)(C)OC(=O)N1CCc2c(sc3ncnc(N/N=C/c4cccc5ccccc45)c23)C1
growth [1]: 49.7% | growth [2]: 7.07% (active) | growth [3]: 49.9% | growth [4]: 45.6% | growth [5]: 2.63% (active) | growth [6]: 46.7% | growth [7]: 1.31% (active) | growth [8]: -11.3% (active) | growth [9]: 40.6% | growth [10]: 20.3% | growth [11]: 6.88% (active) | growth [12]: 26.2% | growth [13]: -3.28% (active) | growth [14]: 26.3% | growth [15]: 33.7% | growth [16]: 25.9% | growth [17]: -57.2% (active) | growth [18]: 0.0448% (active) | growth [19]: 13.1% | growth [20]: 32.9%
